# Screening data deposited in PubChem by National Center for Advancing Translational Sciences (NCATS).
# Many of the other results were omitted from the sample, so hits are more common in it than they were.
# TDP1 cell CPT: DT40-hTDP1 cell growth loss with CPT; Potency, µM (titrated, usually from 46.2 µM), inactives show at the highest dose activity change, negative = growth inhibition, hits mostly inhibitors; chicken DT40 Tdp1-/-;hTDP1 cells + 20 nM CPT, ATP luminescence, 48 h; 420,000 tested, 12% active; further: potency means the concentration at half of the fitted maximal effect; nearly all actives have a fitted effect of over 55% in size
#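 Cell growth measured by CellTiter-Glo luminescence after a minimum 48 h, 37 C compound exposure with 20 nM CPT in Tdp1-knockout DT40 cells stably expressing hTDP1, seeded 400/well; qHTS titration format.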
# HT1080NT lethal: kills 2HG-producing HT-1080-NT fibrosarcoma cells. Potency, µM (doses to about 46.1 µM), for inactives: top-dose activity, negative = less viability, most hits filed as cytotoxic. AID 686970. 360,000 tested, 1.6% active. HT-1080-NT fibrosarcoma viability, CellTiter-Glo ATP luminescence, 48 h;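 further: NT is the 2HG producing partner of a matched IDH1 knockdown line; potency means the concentration at half of the fitted maximal effect; 0% = DMSO-treated cells and -100% = media-only wells without cells; nearly all actives have a fitted effect of over 55% in size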
#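 Toxicity toward the 2HG-producing NT line was scored as %Activity, normalised to DMSO and no-cell wells, from CellTiter-Glo luminescence after 48 hours' treatment.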
# DT40 TDP1 no CPT: qHTS for Inhibitors of human tyrosyl-DNA phosphodiesterase 1 (TDP1): qHTS in cells in absence of CPT. 420,000 tested, 15% active. Potency, µM (doses to about 46.2 µM), for the others: at the highest dose activity change, negative = growth inhibition, actives largely listed as inhibitors. AID 686978, 2013. DT40 Tdp1-/- hTDP1 cells, no CPT, ATP luminescence, 48 h; further: potency means the concentration at half of the fitted maximal effect; nearly all actives have a fitted effect of over 55% in size
#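 Stably hTDP1-transfected Tdp1-null chicken DT40 cells were treated with library compounds minus camptothecin and grown for at least 48 hr at 37 °C, after which cellular ATP was quantified by luminescence.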
# ALOX12 inh: inhibitors of human 12S-lipoxygenase ALOX12 | 580,000 tested, 1.1% active | P18054 | Potency, µM (series often up to 108 µM), for the others: at the highest dose activity change, negative = inhibition, actives largely listed as inhibitors | purified 12hLO, xylenol orange hydroperoxide absorbance | AID 1671190; further: potency means the concentration at half of the fitted maximal effect
# Target sequence (P18054 whole entry, looked up): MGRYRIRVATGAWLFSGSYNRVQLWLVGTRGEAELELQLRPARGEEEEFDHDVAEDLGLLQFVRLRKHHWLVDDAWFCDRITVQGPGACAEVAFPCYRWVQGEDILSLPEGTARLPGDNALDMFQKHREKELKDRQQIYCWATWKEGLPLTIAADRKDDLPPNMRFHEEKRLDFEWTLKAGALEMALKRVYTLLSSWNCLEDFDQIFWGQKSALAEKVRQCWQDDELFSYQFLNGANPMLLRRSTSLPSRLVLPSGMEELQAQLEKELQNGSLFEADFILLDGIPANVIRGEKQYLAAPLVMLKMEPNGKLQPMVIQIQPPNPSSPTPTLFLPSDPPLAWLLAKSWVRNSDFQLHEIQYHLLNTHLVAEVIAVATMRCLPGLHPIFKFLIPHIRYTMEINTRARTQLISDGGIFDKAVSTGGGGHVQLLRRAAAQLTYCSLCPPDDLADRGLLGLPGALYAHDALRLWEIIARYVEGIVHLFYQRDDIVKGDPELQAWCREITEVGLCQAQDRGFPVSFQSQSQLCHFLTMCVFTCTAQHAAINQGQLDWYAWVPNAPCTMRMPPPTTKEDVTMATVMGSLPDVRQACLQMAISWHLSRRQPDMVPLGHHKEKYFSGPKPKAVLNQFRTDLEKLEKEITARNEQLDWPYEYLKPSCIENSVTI
#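 Purified human 12hLO at 150 nM in 25 mM Hepes, 0.01% Triton X-100, pH 7.0, preincubated 15 min at room temperature with compound. Reaction started with 40 uM arachidonic acid, 30 min at room temperature. Hydroperoxide measured by Fe-xylenol orange, 573/405 nm absorbance ratio.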
# IL-1B inflam inh: blocks inflammasome-driven IL-1 beta release; AID 743279; activity change, % at 57.5 µM; THP-1 LPS/ATP IL-1B secretion, AlphaLISA, 16 h; stronger effect = lower value; 360,000 tested, 4.7% active; in the data active means activity change below about -50%; inconclusive means mostly about -30% to -49%
#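 THP-1 cells pretreated 1 hr with compounds (up to 57.5 uM final), then stimulated with LPS (250 ng/mL final) plus ATP (1.25 mM final); secreted IL-1B measured by AlphaLISA after 16 hr, decreased signal indicating inhibition.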
# HT1080 IDH1KD tx: kills HT-1080 cells with IDH1 knockdown; HT-1080 IDH1 knockdown viability, ATP luminescence, 48 h; Potency, µM (titrated, usually from 46.1 µM), for inactives: at the highest dose activity, negative = toxicity, actives largely listed as cytotoxic; 360,000 tested, 2% active;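 further: potency means the concentration at half of the fitted maximal effect; 0% = DMSO wells and -100% = cell-free medium wells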
#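 CellTiter-Glo luminescence after 48 h compound exposure at 37 degrees C of IDH1-knockdown HT-1080 cells in 5% FBS RPMI. %Activity scaled between DMSO wells and cell-free media wells, with curves fitted and assigned curve classes.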
# The depositor's hits bear a star; ? = inconclusive; nt = no result given; [ ] = remark or other dose. Unless noted, the call rests on the fitted dose curve; in most records, active means well fitted curve in the direction sought with a large enough effect; inconclusive means small, poorly fitted or top-dose-only effect, or another doubt; inactive means no such curve, though single readings can be large; an effect the other way counts as inactive or inconclusive. Unless noted, on the % scale 0 is the no-effect control and ±100 the full control effect.
SMILES,TDP1 cell CPT,HT1080NT lethal,DT40 TDP1 no CPT,ALOX12 inh,IL-1B inflam inh,HT1080 IDH1KD tx
COc1ccc(CCNC(=O)c2cc3c(=O)n(C)c4ccccc4c3s2)cc1OC,-6.9%,nt,?,-21.7%,nt,nt
CCC(C)C1=NS(=O)(=O)c2cc(NC(=O)C(C)C)ccc2N1c1ccccc1 (centres undefined),nt,nt,nt,46.9%,nt,nt
CCN(Cc1ccccc1)C(=O)c1nn(-c2ccc(OC)cc2)c(=O)c2c1c1ccccc1n2C,11.6µM*,-3.3%,23.1µM*,-14.8%,-0.4,2.0%
O=C(CCc1c[nH]c2ccccc12)N1CCN(C(=O)c2ccco2)CC1,nt,nt,nt,56.1%,nt,nt
O=C(CN1C(=O)NC(c2ccccc2)(c2ccccc2)C1=O)NCc1ccc(F)cc1,?,-10.4%,-17.8%,-7.1%,-54.6*,-0.4%
O=C(CSc1nc2ccccc2c(=O)[nH]1)Nc1ccc(C(=O)O)cc1,3.9%,14.0%,-3.1%,-2.4%,-5.2,6.9%
N#Cc1c(-c2ccccc2)nc(-c2ccccc2)nc1N1CCOCC1,-17.0%,5.3%,?,4.3%,?,12.6%
Cc1cc(C)c(NC(=O)c2ccc(CNS(=O)(=O)c3cc(C(F)(F)F)ccc3Cl)cc2)c(C)c1,20.6µM*,-11.7%,16.4µM*,-18.4%,-0.3,-22.5%
COc1ccc(Cc2c(N)nc(C)nc2N)cc1,-8.6%,11.2%,-3.7%,-5.6%,10.5,16.8%
Cc1ccc(C(=O)OCc2ccc(C#N)cc2)cc1C,nt,nt,nt,-47.7%,nt,nt
COc1ccc(CN2CC3(CCN(S(=O)(=O)Cc4ccccc4)CC3)C2=O)cc1,nt,nt,nt,19.4%,nt,nt
CS(=O)(=O)c1ccc(C(=O)OCC(=O)N2CCCC2)cc1[N+](=O)[O-],5.01µM*,nt,3.98µM*,nt,nt,nt
CONC(=O)CSCC(=O)Nc1cccc(C)c1,nt,nt,nt,-35.1%,nt,nt
O=C(NC1CCCC1)c1nc(-c2c(F)cccc2F)oc1-c1ccccc1,?,-7.6%,?,1.5%,-4.0,-22.6%
COc1cccc(CNc2nc3cc(C(C)=C(C)C)sc3c(=O)n2C)c1,18.4µM*,-21.3%,?,10µM*,-5.1,?
COc1cccc(CCNC(=O)c2c(C)noc2-c2cc(OC)c(OC)c(OC)c2)c1,nt,nt,nt,18.7%,nt,nt
Cc1ccc(NC(=O)C2CCCN(c3nnc(C)c4c(C)n(-c5ccccc5)nc34)C2)cc1Cl (centres undefined),11.6µM*,nt,4.11µM*,-12.4%,nt,nt
O=C(Nc1cccc(-c2nnc(-c3ccco3)o2)c1)c1ccccc1,?,-23.2%,?,-12.8%,-77.7*,-2.8%
COc1ccc(C(=O)COc2cccc(NC(=O)c3ccco3)c2)cc1,?,7.9%,18.4µM*,?,1.8,14.2%
Cc1ccc2[nH]c(O)c(N=NC(N)=S)c2c1,?,12.6%,-3.3%,?,?,12.9%
Cc1cc(C)cc(Cn2c3ccc(NC(=S)NC4CCCCC4)cc3c(=O)n2C)c1,23.1µM*,-15.2%,?,-10.0%,-15.4,1.1%
Cc1ccc(-c2csc(NC(=O)C[n+]3cc(-c4ccc(C)cc4)n4c3CCC4)n2)cc1,5.8µM*,?,9.2µM*,0.0%,-93.5*,16.4µM*
CCCCNC(=S)NCc1ccc2[nH]c(C)cc2c1,?,21.8%,?,?,20.7,1.3%
Cc1ccc(-c2nnc(N3CCCCC3)c3ccccc23)cc1S(=O)(=O)N(C)C,23.1µM*,11.4%,?,18.1%,-57.3*,2.7%
O=C(COC(=O)c1ccc(-c2ccccc2)s1)c1ccccc1,nt,nt,nt,-2.4%,nt,nt
SMILES,TDP1 cell CPT,HT1080NT lethal,DT40 TDP1 no CPT,ALOX12 inh,IL-1B inflam inh,HT1080 IDH1KD tx
O=C(COC(=O)c1cc([N+](=O)[O-])ccc1N1CCOCC1)c1ccc(F)cc1,-23.1%,-2.3%,?,158.8%,22.1,-12.6%
COc1ccc(C2Nc3ccccc3C(=O)N2Cc2ccco2)cc1COc1c(C)cccc1C (centres undefined),2.51µM*,nt,5.01µM*,nt,nt,nt
COc1cc(C2c3c([nH]c(=O)[nH]c3=O)Nc3ccc4ccccc4c32)ccc1O (centres undefined),-13.2%,-24.6%,-15.2%,?,-97.0*,?
CCn1c(/C=C/Nc2ccccc2)[n+](CC)c2ccc(Cl)cc21,23.1µM*,-0.2%,20.6µM*,?,-2.8,-18.2%
O=[N+]([O-])c1ccc(Cl)cc1Sc1nc2ccccc2o1,?,-3.5%,?,-0.1%,-58.2*,5.1%
CCc1ccc(-n2cnc3cc(C(=O)NCc4ccc(C)cc4)ccc32)cc1,14.6µM*,nt,14.6µM*,-22.8%,nt,nt
CCCCC(=O)Nc1ccc(N2CCN(C(=O)CC)CC2)cc1,-5.2%,10.4%,-5.8%,?,27.7,5.0%
CCOc1ccccc1NC(=O)CN1CCC(C(=O)c2ccc(F)cc2)CC1,20.6µM*,-4.2%,25.9µM*,-11.4%,-4.3,-9.0%
CC(C)c1ccc(/C=C(\C#N)c2nc(-c3cc4ccccc4oc3=O)cs2)cc1,-13.7%,nt,3.3%,0.0%,nt,nt
N#CC(C(=O)CCOCc1ccccc1)c1ccc2ccccc2n1 (centres undefined),nt,nt,nt,-18.5%,nt,nt
CC[n+]1c(/C=C/Nc2ccccc2)oc2ccccc21,14.6µM*,-23.8%,14.6µM*,?,-26.6,?
CCCc1c(C(=O)Nc2ccc(OC)cc2)cnn1-c1ccccc1,-18.5%,-7.1%,?,184.8%,-5.9,-0.7%
O=C1CC(N2CCN(Cc3ccc(Cl)cc3)CC2)C(=O)N1CCc1ccccc1 (centres undefined),14.6µM*,-5.1%,18.4µM*,0.0%,20.5,1.3%
Cc1ccc(-c2nnc(SCC(=O)c3ccc4c(c3)NC(=O)CO4)o2)cc1C,nt,nt,nt,8.5%,nt,nt
CCCCCCCCCCCCCCCC(=O)OC[C@@H](NC(=O)C(Cl)Cl)[C@H](O)c1ccc([N+](=O)[O-])cc1,-2.1%,nt,5.5%,?,nt,nt
COc1ccccc1CNc1nc(-c2ccc(C#N)cc2)cs1,nt,nt,nt,27.0%,nt,nt
